# Hits are enriched below; roughly 1.5% of the tested compounds scored in any of these assays.
# RAD52 anneal inh: RAD52 DNA annealing inhibitors, primary screen, biochemical, FRET, single point, set 2; DNA repair protein RAD52 homolog (Homo sapiens), P43351; recombinant RAD52 DNA annealing, FRET fluorescence; inhibition, % at 18.7 µM; actives 0.46% (n = 360,000); AID 651710, 2012;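 active means every replicate showing at least 50% inhibition; inconclusive means mean inhibition at least 50% but not in every replicate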
# Target sequence (P43351 whole entry, looked up): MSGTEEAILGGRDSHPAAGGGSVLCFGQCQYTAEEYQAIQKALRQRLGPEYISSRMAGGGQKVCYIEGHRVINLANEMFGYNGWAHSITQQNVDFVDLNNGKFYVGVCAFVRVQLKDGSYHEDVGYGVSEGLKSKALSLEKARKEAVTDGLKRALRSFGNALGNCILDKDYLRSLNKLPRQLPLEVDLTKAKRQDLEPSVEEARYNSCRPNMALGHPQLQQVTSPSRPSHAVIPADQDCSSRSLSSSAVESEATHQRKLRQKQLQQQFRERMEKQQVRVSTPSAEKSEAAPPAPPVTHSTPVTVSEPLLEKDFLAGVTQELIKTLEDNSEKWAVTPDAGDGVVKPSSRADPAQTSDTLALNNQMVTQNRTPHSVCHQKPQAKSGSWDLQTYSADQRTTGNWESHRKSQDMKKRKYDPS
# N-glyco inh: increase of ERlucT glycosylation luciferase signal, primary screen, N-linked glycosylation inhibitor project, D54 ERlucT cells, luminescence, set 2 | AID 588692, 2011 | D54 ERlucT glycosylation luciferase reporter, 24 h; percent of 100 nM tunicamycin response | reporter increase, % at 12.5 µM | actives 0.23% (n = 360,000);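 active means mean luciferase reporter signal, scaled so untreated is 0 and the glycosylation-blocking control 100, at or above a set limit in every replicate; inconclusive means mean reaches the limit but not every replicate does; inactive means mean below the limit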;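 further: luciferase carries N-glycosylation sites so blocking glycosylation raises the light; 0% = median of neutral control wells and 100% = median of 100 nM tunicamycin wells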
# PvdQ inh: P. aeruginosa PvdQ acylase inhibitors, primary screen, biochemical, fluorescence, plate reader and imaging, single point; PvdQ acylase [Pseudomonas aeruginosa LESB58]; purified PvdQ acylase; inhibition, % at 10 µM; actives 0.063% (n = 340,000); AID 488965, 2010; in the data active means inhibition above about 30%, passing the limit was not always enough; inconclusive means no clear call, values can overlap the other calls;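 further: 0% = vehicle neutral wells and 100% = reference inhibitor wells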
# RAD54 inh: inhibitors of human RAD54 branch migration, primary screen, biochemical, fluorescence, single point | DNA repair and recombination protein RAD54-like (Homo sapiens), Q92698 | RAD54 Holliday junction branch migration, FAM/BHQ fluorescence | inhibition, % at 10.4 µM | actives 0.14% (n = 360,000) | AID 602329, 2012;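 active means mean normalized replicate activity at least 40 and at least half of replicates scoring 40 or more; inconclusive means only one of the two criteria met; inactive means mean below 40 and under half of replicates reaching 40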;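 further: 0% = median of neutral control wells and 100% = median of positive control wells; inhibitors cause a drop in the FAM fluorescence signal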
# CFTR F508del cor: F508del CFTR correction, initial screen, CFBE line, single point; CFBE cells, YFP halide quenching; stimulated with forskolin plus potentiator P3; % fluorescence drop versus neutral controls; activity (quench increase), % at 7.58 µM; actives 0.36% (n = 350,000);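 active means mean added fluorescence quench of at least 8% versus neutral control, with both replicates also reaching 8%; inconclusive means only one of the mean or replicate conditions met; inactive means mean below 8% and not both replicates reaching 8%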;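 further: cells transiently co-express mutant CFTR-F508del with the halide-sensitive YFP; corrector assay measuring rescue of mutant channel to the surface after 24 h compound exposure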
# dFosB act: activators of delta FosB homodimer, primary screen, biochemical, fluorescence polarization, TAMRA-CDK5 oligo, single point; purified delta FosB; percent of positive-control signal above neutral wells; actives 0.99% (n = 340,000); activation, % at 25 µM; AID 493131, 2011; Protein FosB (Mus musculus), P13346;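 active means mean activation above about 17%, with every replicate also reaching it, limit read from the data, passing the limit was not always enough; inconclusive means only one of the two conditions met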
# Active calls of the source: *; i = inactive; u = inconclusive; x = no result shown.
SMILES,RAD52 anneal inh,N-glyco inh,PvdQ inh,RAD54 inh,CFTR F508del cor,dFosB act
C[C@@H]1CN([C@@H](C)CO)C(=O)Cc2cc(NS(=O)(=O)c3cn(C)cn3)ccc2O[C@@H]1CN(C)C(=O)Nc1ccc(F)cc1,16,x,x,-5,-2,x
COc1ccc(/C=N/n2c(=O)[nH]c3c([nH]c4ccc(F)cc43)c2=O)cc1CN1CCCCC1,-9,2,-5,18,1,31*
C[C@H]1CCCCO[C@@H](CN(C)C(=O)C2CCCCC2)[C@@H](C)CN([C@@H](C)CO)C(=O)c2cc(NC(=O)Nc3ccc(C(F)(F)F)cc3)ccc2O1,0,x,x,28,10*,x
COc1ccc(-c2cnc3c(c2)C(=O)N([C@@H](C)CO)C[C@H](C)[C@H](CN(C)C(=O)C2CC2)O3)cc1,x,x,x,x,-1,x
COc1ccc(CCC(=O)N2CCN(S(=O)(=O)c3ccc(OC(F)(F)F)cc3)CC2)cc1,-7,-3,-6,-4,16*,-11
CN(CC(=O)NCCc1ccc(S(N)(=O)=O)cc1)CC(=O)Nc1ccc(Cl)c(C(F)(F)F)c1,-7,-1,11,2,13*,-2
C[C@@H]1CN([C@H](C)CO)C(=O)Cc2cc(NC(=O)c3ccncc3)ccc2O[C@H]1CN(C)S(=O)(=O)c1ccccc1,-3,x,x,-2,-2,x
COc1ccc(/C=N/n2c(=O)[nH]c3c([nH]c4ccc(C)cc43)c2=O)cc1CN1CCOCC1,-9,1,2,x,1,14
Cc1ccc2nc3c(cc(C(N)=S)c(=N)n3CCCOC(C)C)c(=O)n2c1,-226,37*,-11,15,5,-18
O=C(C[C@@H]1C=C[C@H](NC(=O)C2CCC2)[C@@H](CO)O1)NCc1ccncc1,8,x,x,-1,0,x
Oc1ccccc1Nc1nc(NCc2ccccc2)c2ccccc2n1,-18,-5,4,x,2,84*
O=C(CCSCCC(=O)NN=Cc1ccccc1O)NN=Cc1ccccc1O,-1,5,-2,x,0,36*
O=C1c2cccc3c([N+](=O)[O-])ccc(c23)C(=O)N1Cc1cccnc1,-331,15,-6,x,33*,1
O=C(CSc1ccccc1)N/N=C/c1ccccc1O,-6,-4,-13,x,1,1
CCc1c(C)nc(Nc2nc(C)c3cc(OC)ccc3n2)[nH]c1=O,x,13,-15,8,x,-43
Cc1c(C2Nc3ccccc3C2C)[nH]c2ccccc12 (stereo unspecified),-36,x,x,x,10*,x
O=C(C[C@H]1C[C@@H]2c3cc(NC(=O)Nc4ccc(F)cc4)ccc3O[C@@H]2[C@@H](CO)O1)NCC(F)(F)F,3,x,x,2,0,x
CCOC(=O)C1CCN(Cc2cc(Cl)c3ccccc3c2O)CC1,x,44*,-4,7,x,-12
CCN(c1ccccc1)S(=O)(=O)c1cc(C(=O)Nc2ccccc2Cl)ccc1F,-15,-4,49*,x,x,3
Nc1c(C(=O)Nc2ccc3c(c2)OCCO3)nnn1CCc1ccccc1,-5,18,-10,1,6,-8
O=C(O)CN1C(=O)/C(=C/c2ccc(N3CCCCC3)o2)SC1=S,i,-2,-13,x,1,86*
CO[C@@H]1CN(C)C(=O)c2cc(NC(=O)Nc3ccc(Cl)cc3)ccc2OC[C@H](C)NC[C@H]1C,13,x,x,6,0,x
COc1ccc(Cc2nnc(NC(=O)Nc3cccc(OC)c3)s2)cc1,-11,2,-1,-7,0,4
O=C(C[C@H]1C=C[C@H](NC(=O)C2CC2)[C@@H](CO)O1)Nc1nccs1,9,x,x,-1,2,x

# Screening data from PubChem BioAssay.
